hcGAS inh: inhibitors of human cGAS. 290,000 compounds, 0.081% hits. Q8N884. inhibition, % at 12.5 µM. AID 1259398. recombinant h-cGAS, ATP depletion, Kinase-Glo luminescence
mcGAS lum: blocks mouse cGAS activity; Q8C6L5; recombinant cGAS, Kinase-Glo ATP depletion luminescence; inhibition, % at 12.5 µM; 160,000 compounds, 0.15% hits; AID 1259399
Target sequence (Q8C6L5 whole entry, looked up): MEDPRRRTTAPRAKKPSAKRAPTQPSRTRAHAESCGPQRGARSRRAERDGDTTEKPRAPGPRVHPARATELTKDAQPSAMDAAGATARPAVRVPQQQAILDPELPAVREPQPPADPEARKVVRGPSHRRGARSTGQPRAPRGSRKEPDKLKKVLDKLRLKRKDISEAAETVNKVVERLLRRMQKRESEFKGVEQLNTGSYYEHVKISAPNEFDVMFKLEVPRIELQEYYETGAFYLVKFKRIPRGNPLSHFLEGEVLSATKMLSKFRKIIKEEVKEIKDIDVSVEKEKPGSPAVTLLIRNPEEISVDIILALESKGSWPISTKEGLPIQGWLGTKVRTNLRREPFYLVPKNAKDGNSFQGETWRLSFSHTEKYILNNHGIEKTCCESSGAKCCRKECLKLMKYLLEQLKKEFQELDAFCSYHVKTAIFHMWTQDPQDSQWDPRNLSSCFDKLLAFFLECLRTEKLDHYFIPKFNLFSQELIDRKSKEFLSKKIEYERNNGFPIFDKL
NPYLR7 ag: mosquito NPYLR7 agonism; AID 1259423; 270,000 compounds, 0.15% hits; HEK293T NPYLR7/Galpha15, GCaMP6s calcium fluorescence; activation, % at 10 µM; in the data active = activation above about 40%
A number is an active result; - = inactive; . = no result given; ! = repeats disagree. Sampled rows, rich in hits. Any-hit rate of the full collection: about 0.3%. Cut-off read from the data, not from the text of the source, unless noted: active = inhibition above about 40%; inactive = the rest.

SMILES	hcGAS inh	mcGAS lum	NPYLR7 ag
CC[n+]1c(C)cc(Cl)c2ccccc21	-	-	-
Nc1c2ccccc2nc2ccccc12 (tested in a mixture with another compound)	54.5	.	-
O=C(CCn1c(=O)[nH]c2ccccc2c1=O)NCCc1ccccc1Cl	-	.	-
Cc1ccccc1-n1cc(CN(C)Cc2nc(-c3cnccn3)no2)cn1	-	-	-
CCOc1cc(/C=C2/C(=N)N3C=CSC3=NC2=O)cc(Br)c1OC(=O)c1ccco1	-	-	-
C#CCOCC(O)CN(Cc1ccccc1C)C1CC1 (stereo unspecified)	-	-	-
O=C(CN(Cc1ccccc1)c1nc(Cc2ccc(F)cc2)ns1)NCCc1ccc(Cl)cc1Cl	-	-	.
O=C(CCN(c1nc(-c2cccs2)nc2ccccc12)C1CCCCC1)N1CCCC1	-	-	-
COc1ccc(OC)c2sc(N(CCCN(C)C)C(=O)c3cc(C)on3)nc12	-	-	-
CC1CC2(C)Oc3ccccc3C3OCC1(CO)C(C)C32 (stereo unspecified)	-	-	43
CCOCCCN1C(=O)C(=Cc2ccccc2O)NC1=S	-	.	120
Cc1ccc(-c2nn(-c3ccccc3)cc2C(=O)N2CCCCCC2)o1	-	.	-
CCOC(=O)c1[nH]c2c([N+](=O)[O-])cc(OCC)cc2c1CCN1C(=O)c2ccccc2C1=O	-	69	-
O=C1NC(=S)S/C1=C/c1cc(Br)c(O)c(Br)c1	-	42.5	-
O=[N+]([O-])c1ccc(Nc2ccc(F)cc2)c([N+](=O)[O-])c1	-	-	-
CCN1C(=Cc2cc(C)[n+](CCO)c(C)c2)Sc2ccccc21	-	-	-
N#Cc1cc(C(=O)c2cc(Cl)cc(Cl)c2O)cn(-c2nccs2)c1=O	-	.	135.3
O=C(O)C1Nc2ccc(Br)cc2C2C=CCC12 (stereo unspecified)	-	84.6	-
CC(CN1CCCC1=O)NC(=O)N1CCCC1c1cccc2ccccc12 (stereo unspecified)	-	.	-
Cc1nn(C)c(C)c1S(=O)(=O)N1CCCN(c2ccc(C#N)cc2)CC1	-	.	-
Cc1cc(C)c2cc3c(cc2n1)CCN3CC(O)CO (stereo unspecified)	-	.	188
CCc1cccc2c(C(CC(=O)NCCCN3CCOCC3)c3ccc(OC)c(OC)c3)c[nH]c12 (stereo unspecified)	-	68	.
O=C(Sc1cccc2cccnc12)c1ccccc1Cl	59.8	43.9	-
CCS(=O)(=O)NCc1nnc(SCc2ccc(F)cc2)n1-c1cc(Cl)ccc1C	-	-	-
CCc1cccc2c(C(CC(=O)NCCCN3CCOCC3)c3cccc(C(F)(F)F)c3)c[nH]c12 (stereo unspecified)	-	-	.
SMILES	hcGAS inh	mcGAS lum	NPYLR7 ag
COc1ccc(C(=O)N(Cc2cccc(OS(=O)(=O)c3ccc(F)cc3)c2)Cc2ccco2)cc1	-	-	-
O=C1c2cccc3c(C#Cc4ccccc4)ccc(c23)C(=O)N1c1ccccc1	-	.	-
COc1ccc(CN(CCc2c[nH]c3ccccc23)C(=O)CN(CC(C)C)C(=O)Nc2cccc(C(F)(F)F)c2)cc1OC	-	-	-
O=C(NCCC12CC3CC(CC(C3)C1)C2)c1ccc2c(=O)n3c(nc2c1)CCCCC3	-	.	-
CCOCCCN(CC(=O)N(Cc1cccn1Cc1ccccc1)C1CCCCC1)S(=O)(=O)c1c(C)cc(C)cc1C	-	-	-
CNc1nnc(SCc2cc(-c3ccc(Cl)cc3)no2)s1	-	.	.
CC(Cn1ccnc1)NC(=O)c1ccccc1N(C)C(=O)c1cccs1 (stereo unspecified)	-	.	-
N#CC(C#N)=Cc1cn[nH]c1-c1cc2ccccc2o1	-	46.0	-
OC(c1ccccc1)=c1ccc2cccc3ncnc1c23	-	.	-
O=c1cc(-c2ccccc2)oc2cc(O)cc(O)c12	-	-	-
Cn1c(=O)[nH]c2nnc(-c3cccnc3)nc2c1=O	41	58	-
Cc1ccc(Cl)c(OC2CC3CCC(C2)N3C(=O)c2ccc(CSc3nccs3)cc2)c1 (stereo unspecified)	-	-	-
S=c1oc(-c2sc3ccccc3c2Cl)nn1CN1CCOCC1	43	-	-
CCN(CC)CCCC(C)NC(=O)c1cc(-c2ccc(OC)cc2)nc2cc(-c3ccc(Cl)cc3)nn12 (stereo unspecified)	-	-	-
COc1ncccc1-c1ccccc1CN1CCNCC1	-	-	-
COC(=O)/C(C#N)=C/c1c(OC)[nH]c2ccccc12	-	.	-
COc1cccc(CN2CC(C(=O)N3CCCN(c4ncccn4)CC3)CCC2=O)c1 (stereo unspecified)	-	-	-
COCC(=O)N1CCc2[nH]c3c(Cl)cc(Cl)cc3c2C1	48	96	-
O=C(NCCSc1ccc(Cl)cc1)c1ccc2c(=O)n3c(nc2c1)CCC3	-	.	82

Source: PubChem BioAssay
